# Source: PubChem BioAssay (EPA / NIEHS)
# Results filed as inconclusive are left out. Calls of active or inactive are those of the source. Rule for the calls: active = hit-call score of the fitted dose curve at least 0.9, where 1 is the maximum; inconclusive = response in the unintended direction; inactive = score below 0.9.
# Test: Tanguay_ZF_120hpf_ActivityScore_legacy: (Legacy) Oregon State University Tanguay Lab 120 Hour Post-fertilization zebrafish Assay Score for Activity (AID 2283742)
# Method in brief: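 In this whole-embryo screen, dechorionated zebrafish were exposed from 6 hpf until 120 hpf at 28C under a 0.64% DMSO vehicle. Developmental malformations and death were recorded by brightfield microscopy as binary endpoints.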
row,Structure (SMILES),outcome
1,NCCO,inactive
2,NCC1(Cc2noc(=O)[nH]2)CCCCC1,inactive
3,CCCCCCCC=O,inactive

# Test: ACEA_AR_agonist_AUC_viability: ACEA Biosciences xCELLigence Real-Time Cell Analysis on Androgen Receptor Agonism for Viability (AID 2283775);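 for AC50: viability read 80 hours after compound addition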
# Method in brief: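 22Rv1 cells; impedance growth kinetics; 8-pt 1:4 dilutions from 100 uM top final, ≤0.5% DMSO; n = 2; 80 h read; AUC viability, loss-of-signal vs DMSO.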
Structure (SMILES),outcome,AC50
C[Si]1(C)O[Si](C)(C)O[Si](C)(C)O[Si](C)(C)O1,inactive,
CCCCCCCCCCCC(=O)OC,inactive,
CCCCCCC(=O)OCC,,87.7 µM (active)
CCOC(=O)C(C)(C)Oc1ccc(Cl)cc1,inactive,
C1CCC(SSC2CCCCC2)CC1,,77.7 µM (active)
CC(C)c1ccc(C(=O)N=C(N)N)cc1S(C)(=O)=O,inactive,
Cc1ccc(C(C)C)c(O)c1,inactive,
NS(=O)(=O)c1cc2c(cc1Cl)NCNS2(=O)=O,inactive,
Cc1ccc(C)c(C)c1,inactive,
Cc1ccc2ncccc2c1,inactive,
COc1cc(-c2nc(NC(=O)c3cc4cc(C)cc(C)c4n3CC(=O)O)sc2CCC2CCCCC2)c(OC)cc1Cl,,9.71 µM (active)
COc1cc(/C=C/C(=O)CC(=O)/C=C/c2ccc(O)c(OC)c2)ccc1O,,27 µM (active)
Cc1cccc([N+](=O)[O-])c1C,inactive,
CCCCCCCCCCCCCCCCCC(=O)O,inactive,
COc1cccc2c1C(=O)c1c(O)c3c(c(O)c1C2=O)C[C@@](O)(C(=O)CO)C[C@@H]3O[C@H]1C[C@H](N)[C@H](O)[C@H](C)O1,,0.0985 µM (active)
CNCc1cc(F)ccc1Oc1ccc(Cl)c(Cl)c1,,75.9 µM (active)
CCCCCC(=O)O,inactive,
Clc1cc(Cl)c(Cl)cc1Cl,inactive,
CC(=O)OC/C=C(\C)CCC=C(C)C,inactive,
CCCCCCCCCCCCCO,inactive,
O=C(O)CCCCC(=O)O,,9.92 µM (active)
CCc1c(C(=O)NN2CCCCC2)nn(-c2ccc(Cl)cc2Cl)c1-c1ccc(Br)cc1,,12.7 µM (active)
O=C(N[C@@H](Cc1ccccc1)[C@@H](O)C(=O)N1C[C@@H](O)[C@@H](O)C1)c1cc2cc(Cl)ccc2[nH]1,,69.6 µM (active)
COCCOC[C@H](CC1(C(=O)NC2CCC(C(=O)O)CC2)CCCC1)C(=O)Oc1ccc2c(c1)CCC2 (stereo not given in full),inactive,
NCCO,inactive,
NCC1(Cc2noc(=O)[nH]2)CCCCC1,inactive,
CCCCCCCC=O,inactive,

# Test: ACEA_AR_antagonist_AUC_viability: ACEA Biosciences xCELLigence Real-Time Cell Analysis on Androgen Receptor Antagonism for Viability (AID 2283776);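 note: area under impedance growth curve at 80 h after dosing as viability; hits lower the growth signal relative to DMSO meaning cytotoxicity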
# Method in brief: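 22Rv1 human prostate cancer cells were seeded on electrode plates, monitored overnight, then exposed to eight 1:4 dilutions from 100 uM final. Impedance-based growth kinetics at 80 h gave an AUC viability endpoint normalized to DMSO.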
Structure (SMILES),outcome,AC50
C[Si]1(C)O[Si](C)(C)O[Si](C)(C)O[Si](C)(C)O1,inactive,
CCCCCCCCCCCC(=O)OC,inactive,
CCCCCCC(=O)OCC,inactive,
CCOC(=O)C(C)(C)Oc1ccc(Cl)cc1,inactive,
C1CCC(SSC2CCCCC2)CC1,,78.3 µM (active)
CCCCCCOCCO,inactive,
CC(C)c1ccc(C(=O)N=C(N)N)cc1S(C)(=O)=O,inactive,
Cc1ccc(C(C)C)c(O)c1,inactive,
CCCCCCCCCCO,inactive,
NS(=O)(=O)c1cc2c(cc1Cl)NCNS2(=O)=O,inactive,
Cc1ccc(C)c(C)c1,inactive,
Cc1ccc2ncccc2c1,inactive,
COc1cc(-c2nc(NC(=O)c3cc4cc(C)cc(C)c4n3CC(=O)O)sc2CCC2CCCCC2)c(OC)cc1Cl,,9.23 µM (active)
COc1cc(/C=C/C(=O)CC(=O)/C=C/c2ccc(O)c(OC)c2)ccc1O,,23.2 µM (active)
Cc1cccc([N+](=O)[O-])c1C,inactive,
CCCCCCCCCCCCCCCCCC(=O)O,,25 µM (active)
COc1cccc2c1C(=O)c1c(O)c3c(c(O)c1C2=O)C[C@@](O)(C(=O)CO)C[C@@H]3O[C@H]1C[C@H](N)[C@H](O)[C@H](C)O1,,0.0588 µM (active)
CNCc1cc(F)ccc1Oc1ccc(Cl)c(Cl)c1,,67.4 µM (active)
CCCCCC(=O)O,inactive,
Clc1cc(Cl)c(Cl)cc1Cl,inactive,
CC(=O)OC/C=C(\C)CCC=C(C)C,inactive,
CCCCCCCCCCCCCO,inactive,
CC(=O)OCCOCCOCCOC(C)=O,inactive,
O=C(O)CCCCC(=O)O,,3.82 µM (active)
CCc1c(C(=O)NN2CCCCC2)nn(-c2ccc(Cl)cc2Cl)c1-c1ccc(Br)cc1,,10.8 µM (active)
O=C(N[C@@H](Cc1ccccc1)[C@@H](O)C(=O)N1C[C@@H](O)[C@@H](O)C1)c1cc2cc(Cl)ccc2[nH]1,,30.9 µM (active)
COCCOC[C@H](CC1(C(=O)NC2CCC(C(=O)O)CC2)CCCC1)C(=O)Oc1ccc2c(c1)CCC2 (stereo not given in full),,16.5 µM (active)
NCCO,inactive,
NCC1(Cc2noc(=O)[nH]2)CCCCC1,inactive,
CCCCCCCC=O,inactive,
